About 7,900 targets were measured; listed, in parts, are those with a hit and a random draw of the rest. About 0.6% of all pairs of compound and target were hits. A number with no mark means an inactive call.
Compound: c1cn2cc(-c3ccc4cn[nH]c4c3)nc(Nc3ccc(N4CCOCC4)cc3)c2n1 [entospletinib]
Test: log2 fold change, soluble protein after heating vs DMSO (PISA); higher = thermal stabilisation; K562 cells, 10 uM, 30 min; active = over 0.2 and 3.5 SD of the protein, either way, in both replicates (recomputed)
In short: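 For each measurement, 10 μM compound was applied for 30 min to K562 cells at 2×10^6 cells/mL. Aliquots were heated for 3 min across 48°C-58°C, pooled, and extracted in PBS with 0.5% NP-40 at 4°C; the supernatant after 21,000xg for 90 min was soluble protein. This was quantified by TMTpro 16plex LC-MS/MS with channel sums equalised, and thermal stability was reported relative to control samples from duplicates, on a log2 fold-change scale.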

Sequence of UniProt Q6L8Q7 (Q6L8Q7 whole entry, looked up): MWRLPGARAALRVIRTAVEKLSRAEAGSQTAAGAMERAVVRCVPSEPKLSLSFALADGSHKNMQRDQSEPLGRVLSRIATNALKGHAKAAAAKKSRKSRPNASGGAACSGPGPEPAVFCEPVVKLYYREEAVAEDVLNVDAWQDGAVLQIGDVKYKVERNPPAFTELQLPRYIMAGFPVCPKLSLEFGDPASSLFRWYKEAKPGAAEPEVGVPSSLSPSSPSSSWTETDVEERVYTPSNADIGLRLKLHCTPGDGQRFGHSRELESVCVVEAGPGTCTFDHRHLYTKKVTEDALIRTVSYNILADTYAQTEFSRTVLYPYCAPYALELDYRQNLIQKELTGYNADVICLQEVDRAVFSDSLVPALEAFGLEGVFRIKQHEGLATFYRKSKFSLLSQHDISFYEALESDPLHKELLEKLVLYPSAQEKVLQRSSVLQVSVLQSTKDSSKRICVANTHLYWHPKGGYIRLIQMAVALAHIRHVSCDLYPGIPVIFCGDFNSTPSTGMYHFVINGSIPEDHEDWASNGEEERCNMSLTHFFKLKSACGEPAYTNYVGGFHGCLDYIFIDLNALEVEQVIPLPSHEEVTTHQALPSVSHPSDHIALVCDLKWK
Sequence of UniProt Q15173 (Q15173 whole entry, looked up): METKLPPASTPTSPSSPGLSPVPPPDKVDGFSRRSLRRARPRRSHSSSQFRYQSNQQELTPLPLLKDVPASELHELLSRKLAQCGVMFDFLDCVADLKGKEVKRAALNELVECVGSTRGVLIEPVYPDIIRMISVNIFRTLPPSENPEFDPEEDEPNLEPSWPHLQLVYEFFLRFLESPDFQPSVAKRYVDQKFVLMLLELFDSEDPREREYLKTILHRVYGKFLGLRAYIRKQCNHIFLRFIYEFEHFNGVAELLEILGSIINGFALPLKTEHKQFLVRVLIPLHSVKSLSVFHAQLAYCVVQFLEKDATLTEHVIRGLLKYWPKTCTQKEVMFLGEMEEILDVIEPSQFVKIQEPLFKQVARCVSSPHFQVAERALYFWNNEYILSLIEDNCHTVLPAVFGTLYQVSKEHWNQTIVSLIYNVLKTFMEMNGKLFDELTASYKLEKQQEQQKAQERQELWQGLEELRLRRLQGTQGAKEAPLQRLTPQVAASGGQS
Sequence of UniProt P49585 (P49585 whole entry, looked up): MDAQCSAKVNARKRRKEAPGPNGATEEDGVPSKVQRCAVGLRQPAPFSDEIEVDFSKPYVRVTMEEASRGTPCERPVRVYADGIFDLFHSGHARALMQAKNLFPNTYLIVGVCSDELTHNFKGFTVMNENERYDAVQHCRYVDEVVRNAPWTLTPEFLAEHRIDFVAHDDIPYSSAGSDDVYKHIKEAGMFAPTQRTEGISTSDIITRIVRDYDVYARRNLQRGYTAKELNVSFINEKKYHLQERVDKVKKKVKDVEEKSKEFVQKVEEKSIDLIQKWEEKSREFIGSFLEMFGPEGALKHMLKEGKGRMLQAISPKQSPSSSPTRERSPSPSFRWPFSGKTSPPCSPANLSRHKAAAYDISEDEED
Sequence of UniProt P35227 (P35227 whole entry, looked up): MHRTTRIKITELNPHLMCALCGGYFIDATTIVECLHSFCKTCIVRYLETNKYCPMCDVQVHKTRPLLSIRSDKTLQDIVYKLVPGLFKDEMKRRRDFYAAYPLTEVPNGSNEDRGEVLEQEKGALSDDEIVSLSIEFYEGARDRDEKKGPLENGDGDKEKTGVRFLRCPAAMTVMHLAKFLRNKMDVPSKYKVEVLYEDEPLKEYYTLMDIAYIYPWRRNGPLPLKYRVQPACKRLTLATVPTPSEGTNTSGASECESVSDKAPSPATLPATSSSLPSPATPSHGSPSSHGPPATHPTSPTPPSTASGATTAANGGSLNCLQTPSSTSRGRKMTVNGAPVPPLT
Sequence of UniProt Q10713 (Q10713 whole entry, looked up): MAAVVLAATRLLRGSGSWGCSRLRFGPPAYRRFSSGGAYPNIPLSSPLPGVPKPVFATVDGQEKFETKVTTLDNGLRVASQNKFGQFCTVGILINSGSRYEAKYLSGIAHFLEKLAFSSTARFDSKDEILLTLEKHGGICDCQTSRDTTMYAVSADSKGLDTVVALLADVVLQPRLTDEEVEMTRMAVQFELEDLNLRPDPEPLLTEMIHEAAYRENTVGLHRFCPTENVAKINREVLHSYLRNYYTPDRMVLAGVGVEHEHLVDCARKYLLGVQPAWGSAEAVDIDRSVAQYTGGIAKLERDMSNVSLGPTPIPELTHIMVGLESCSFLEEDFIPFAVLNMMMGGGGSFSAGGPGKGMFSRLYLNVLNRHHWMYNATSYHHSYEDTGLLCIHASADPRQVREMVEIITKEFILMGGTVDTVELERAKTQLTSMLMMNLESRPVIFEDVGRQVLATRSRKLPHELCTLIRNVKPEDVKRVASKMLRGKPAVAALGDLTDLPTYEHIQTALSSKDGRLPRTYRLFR
Sequence of UniProt P41247 (P41247 whole entry, looked up): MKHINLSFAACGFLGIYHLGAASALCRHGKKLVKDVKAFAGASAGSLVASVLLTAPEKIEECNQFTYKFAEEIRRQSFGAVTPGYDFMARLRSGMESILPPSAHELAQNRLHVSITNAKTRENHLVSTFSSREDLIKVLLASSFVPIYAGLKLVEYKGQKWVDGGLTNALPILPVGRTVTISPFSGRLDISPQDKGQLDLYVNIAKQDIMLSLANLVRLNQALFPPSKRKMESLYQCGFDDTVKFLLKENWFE
Sequence of UniProt P06454 (P06454 whole entry, looked up): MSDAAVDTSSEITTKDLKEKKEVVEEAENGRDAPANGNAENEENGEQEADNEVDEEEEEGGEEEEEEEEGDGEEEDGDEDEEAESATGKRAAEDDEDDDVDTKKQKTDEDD
Sequence of UniProt Q14442 (Q14442 whole entry, looked up): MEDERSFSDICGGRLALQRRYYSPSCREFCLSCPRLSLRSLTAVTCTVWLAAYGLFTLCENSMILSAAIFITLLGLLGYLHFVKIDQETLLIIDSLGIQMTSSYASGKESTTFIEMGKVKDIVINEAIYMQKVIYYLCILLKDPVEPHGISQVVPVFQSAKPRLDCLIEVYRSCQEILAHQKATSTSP
Sequence of UniProt Q8WXF1 (Q8WXF1 whole entry, looked up): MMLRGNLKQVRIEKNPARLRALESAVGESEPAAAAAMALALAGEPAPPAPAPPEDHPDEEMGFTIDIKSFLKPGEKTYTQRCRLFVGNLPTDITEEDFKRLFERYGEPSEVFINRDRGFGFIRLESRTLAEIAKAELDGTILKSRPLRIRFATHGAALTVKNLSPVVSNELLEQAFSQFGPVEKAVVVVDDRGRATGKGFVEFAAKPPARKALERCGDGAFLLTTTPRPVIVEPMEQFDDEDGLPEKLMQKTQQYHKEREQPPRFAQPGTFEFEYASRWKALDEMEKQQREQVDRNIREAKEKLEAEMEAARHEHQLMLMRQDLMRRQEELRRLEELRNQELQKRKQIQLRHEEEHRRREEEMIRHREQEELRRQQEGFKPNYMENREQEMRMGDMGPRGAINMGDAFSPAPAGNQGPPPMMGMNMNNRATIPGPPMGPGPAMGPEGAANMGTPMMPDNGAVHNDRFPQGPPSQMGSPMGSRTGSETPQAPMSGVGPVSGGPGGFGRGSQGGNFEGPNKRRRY
Sequence of UniProt Q9NTI5 (Q9NTI5 whole entry, looked up): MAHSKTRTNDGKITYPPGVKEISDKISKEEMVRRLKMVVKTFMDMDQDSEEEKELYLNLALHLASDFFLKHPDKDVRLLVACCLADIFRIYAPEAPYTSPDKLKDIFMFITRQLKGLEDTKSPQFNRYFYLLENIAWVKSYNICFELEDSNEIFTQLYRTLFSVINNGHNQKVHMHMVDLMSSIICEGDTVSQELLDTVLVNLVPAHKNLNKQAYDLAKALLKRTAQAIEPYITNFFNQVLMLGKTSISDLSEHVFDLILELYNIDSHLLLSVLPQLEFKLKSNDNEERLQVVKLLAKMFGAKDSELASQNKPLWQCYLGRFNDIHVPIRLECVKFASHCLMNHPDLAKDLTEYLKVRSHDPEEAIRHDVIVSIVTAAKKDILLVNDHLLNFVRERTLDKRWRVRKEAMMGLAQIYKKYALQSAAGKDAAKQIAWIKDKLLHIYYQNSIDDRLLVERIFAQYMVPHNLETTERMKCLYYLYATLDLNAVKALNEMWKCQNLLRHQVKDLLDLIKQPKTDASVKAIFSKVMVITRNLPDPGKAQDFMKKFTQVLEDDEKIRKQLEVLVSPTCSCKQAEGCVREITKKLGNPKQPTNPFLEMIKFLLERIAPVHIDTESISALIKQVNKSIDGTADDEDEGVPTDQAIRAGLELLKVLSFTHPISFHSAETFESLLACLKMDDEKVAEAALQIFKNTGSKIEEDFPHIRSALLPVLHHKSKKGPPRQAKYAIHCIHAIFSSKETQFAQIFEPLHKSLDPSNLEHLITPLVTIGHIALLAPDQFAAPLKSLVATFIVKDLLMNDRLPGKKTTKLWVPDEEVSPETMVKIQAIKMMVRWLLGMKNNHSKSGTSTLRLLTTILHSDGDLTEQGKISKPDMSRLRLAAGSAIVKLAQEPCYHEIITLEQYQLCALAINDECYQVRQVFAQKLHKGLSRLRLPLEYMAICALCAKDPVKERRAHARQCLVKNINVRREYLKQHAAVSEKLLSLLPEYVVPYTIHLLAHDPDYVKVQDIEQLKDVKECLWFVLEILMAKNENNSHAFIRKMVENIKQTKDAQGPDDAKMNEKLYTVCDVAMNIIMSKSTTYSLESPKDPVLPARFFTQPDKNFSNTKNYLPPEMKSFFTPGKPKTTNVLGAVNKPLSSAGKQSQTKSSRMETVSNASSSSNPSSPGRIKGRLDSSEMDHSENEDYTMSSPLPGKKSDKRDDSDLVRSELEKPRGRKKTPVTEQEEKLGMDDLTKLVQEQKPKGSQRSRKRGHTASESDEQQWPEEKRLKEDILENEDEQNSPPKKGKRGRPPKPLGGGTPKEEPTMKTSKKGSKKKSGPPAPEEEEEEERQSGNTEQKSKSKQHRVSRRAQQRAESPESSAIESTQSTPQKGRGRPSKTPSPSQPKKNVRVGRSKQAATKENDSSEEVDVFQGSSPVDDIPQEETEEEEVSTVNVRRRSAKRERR

Question: POGZ (UniProt Q7Z3K3) was tested. Which log2 fold change did it give?
Answer: 0.101

Question: PPM1G (UniProt O15355) was tested. Which log2 fold change did it give?
Answer: 0.094

Question: PTMA (UniProt P06454) was tested. Which log2 fold change did it give?
Answer: 0.047

Question: Which log2 fold change does the source give for PLEKHM2 (UniProt Q8IWE5) here?
Answer: -0.051

Question: Which log2 fold change does the source give for PIP4P2 (UniProt Q8N4L2) here?
Answer: 0.115

Question: How did the log2 fold change turn out when POLR2D (UniProt O15514) was run?
Answer: 0.162

Question: How did the log2 fold change turn out when PEX11B (UniProt O96011) was run?
Answer: -0.082

Question: With PPP2R5B (UniProt Q15173) as the target, how does the log2 fold change read?
Answer: -0.321

Question: Which log2 fold change does the source give for PCNX1 (UniProt Q96RV3) here?
Answer: 0.179

Question: How did the log2 fold change turn out when PIGH (UniProt Q14442) was run?
Answer: -0.034

Question: For PMPCA (UniProt Q10713), which log2 fold change is on record?
Answer: -0.046

Question: Which log2 fold change does the source give for PPID (UniProt Q08752) here?
Answer: 0.019

Question: With PDS5B (UniProt Q9NTI5) as the target, how does the log2 fold change read?
Answer: -0.055

Question: PMM1 (UniProt Q92871) was tested. Which log2 fold change did it give?
Answer: -0.415 (active)

Question: PSMD13 (UniProt Q9UNM6) was tested. Which log2 fold change did it give?
Answer: 0.049

Question: How did the log2 fold change turn out when PRPF38B (UniProt Q5VTL8) was run?
Answer: 0.032

Question: How did the log2 fold change turn out when POLR2K (UniProt P53803) was run?
Answer: 0.24

Question: Which log2 fold change does the source give for PSMD9 (UniProt O00233) here?
Answer: -0.034

Question: PHKG2 (UniProt P15735) was tested. Which log2 fold change did it give?
Answer: -0.279 (active)

Question: How did the log2 fold change turn out when PDE12 (UniProt Q6L8Q7) was run?
Answer: -0.033

Question: PARL (UniProt Q9H300) was tested. Which log2 fold change did it give?
Answer: 0.018

Question: PPP4R3B (UniProt Q5MIZ7) was tested. Which log2 fold change did it give?
Answer: -0.064

Question: For PSMC4 (UniProt P43686), which log2 fold change is on record?
Answer: -0.008

Question: For POM121 (UniProt Q96HA1), which log2 fold change is on record?
Answer: -0.051

Question: PTP4A2 (UniProt Q12974) was tested. Which log2 fold change did it give?
Answer: -0.019

Question: For PNPLA4 (UniProt P41247), which log2 fold change is on record?
Answer: 0.003

Question: Which log2 fold change does the source give for PSMD7 (UniProt P51665) here?
Answer: 0.064

Question: With PCYT1A (UniProt P49585) as the target, how does the log2 fold change read?
Answer: 0.017

Question: Which log2 fold change does the source give for PTGFRN (UniProt Q9P2B2) here?
Answer: -0.007

Question: PTGES3 (UniProt Q15185) was tested. Which log2 fold change did it give?
Answer: -0.005

Question: How did the log2 fold change turn out when PCGF2 (UniProt P35227) was run?
Answer: 0

Question: With PTDSS1 (UniProt P48651) as the target, how does the log2 fold change read?
Answer: 0.147

Question: With PTGR2 (UniProt Q8N8N7) as the target, how does the log2 fold change read?
Answer: 0.043

Question: How did the log2 fold change turn out when PLCB3 (UniProt Q01970) was run?
Answer: 0.028

Question: For PECAM1 (UniProt P16284), which log2 fold change is on record?
Answer: -0.071

Question: With PRPF40A (UniProt O75400) as the target, how does the log2 fold change read?
Answer: 0.057

Question: With PTRHD1 (UniProt Q6GMV3) as the target, how does the log2 fold change read?
Answer: 0.064

Question: For PSPC1 (UniProt Q8WXF1), which log2 fold change is on record?
Answer: 0.034
